From PubChem
Most compounds without a hit are left out; they make up all but 19% or so of the library.
DT40 TDP1 no CPT: qHTS for Inhibitors of human tyrosyl-DNA phosphodiesterase 1 (TDP1): qHTS in cells in absence of CPT; DT40 Tdp1-/- hTDP1 cells, no CPT, ATP luminescence, 48 h; Potency, µM (top dose mostly 46.2 µM), most hits filed as inhibitors; 15% of 420,000 active; further: nearly all actives have a fitted effect of over 55% in size
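Cells were dispensed at 400 per well, compounds added by pin tool, plates incubated ≥48 hr at 37 °C, then CellTiter-Glo added for 30 min at room temperature before luminescence reading. Line: DT40 Tdp1-/- complemented with hTDP1; camptothecin omitted.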
IL-1B inflam inh: qHTS for Inhibitors of Inflammasome Signaling: IL-1-beta AlphaLISA Primary Screen; THP-1 LPS/ATP IL-1B secretion, AlphaLISA, 16 h; hits give low values; activity change, % at 57.5 µM; 4.7% of 360,000 active; AID 743279, 2014; in the data active means activity change below about -50%; inconclusive means mostly about -30% to -49%
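Secreted IL-1B measured by AlphaLISA bead assay after 16 h compound exposure of THP-1 cells; compounds (final up to 57.5 uM) added 1 h before LPS (250 ng/mL) and ATP (1.25 mM) stimulation; lower signal means less secretion.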
MCF10A rerep: A quantitative high throughput screen for small molecules that induce DNA re-replication in MCF 10a normal breast cells | MCF 10A DNA re-replication, Hoechst nuclear intensity, 48 h | Potency, µM (highest dose often 46.1 µM), actives largely listed as activators | 2.9% of 350,000 active | AID 624296, 2012; further: nearly all actives have a fitted effect of over 50% in size
DT40 TDP1 CPT: qHTS for Inhibitors of human tyrosyl-DNA phosphodiesterase 1 (TDP1): qHTS in cells in presence of CPT; 12% of 420,000 active; AID 686979, 2013; chicken DT40 Tdp1-/-;hTDP1 cells + 20 nM CPT, ATP luminescence, 48 h; Potency, µM (doses to about 46.2 µM), most hits filed as inhibitors; further: nearly all actives have a fitted effect of over 55% in size
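Chicken DT40 Tdp1-/- cells stably complemented with human TDP1 were seeded at 400 cells/well in medium containing 20 nM camptothecin, exposed to pin-transferred compounds, and grown at 37 °C for at least 48 hr. Viability was read as ATP luminescence.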
BCR signal inh: qHTS Assay to Find Inhibitors of Chronic Active B-Cell Receptor Signaling; ABC-DLBCL IkBa-CBG/CBR reporter, luminescence ratio, 4 h; Potency, µM (titrated, usually from 46.1 µM), hits mostly inhibitors; 0.05% of 340,000 active; AID 493014, 2011; active means well fitted inhibition curve with a large enough effect in the signal ratio, with a control signal flat, not every such curve was filed as active; inconclusive means small, poorly fitted or top-dose-only effect, or effect the other way, or a change in a side signal; the % refers to the signal ratio
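Cell line TMD8 (human ABC DLBCL), stably expressing tet-inducible CBG68-IkBa fusion and CBR; IMDM/0.5% FBS; cpd up to 46 uM; dox induction, 4 h, 37C/5% CO2; dual luminescence; green/red ratio; MG132 control.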
SW480 rereplic: A quantitative high throughput screen for small molecules that induce DNA re-replication in SW480 colon adenocarcinoma cells; AID 624297, 2012; Potency, µM (doses to about 46.1 µM), actives largely listed as activators; SW480 DNA re-replication, Hoechst DNA content imaging, 48 h; 1.8% of 340,000 active; further: nearly all actives have a fitted effect of over 55% in size
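Treated cells incubate 48 hr (37 C, 5% CO2), are stained 40 min with Hoechst, and nuclear fluorescence is enumerated; a rise in nuclei with high DNA signal marks re-replication.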
Each line names hits and unclear results; the compound was inactive in the other large screens; ! = not active in a repeat. Unless noted, the call rests on the fitted dose curve; in most records, active means well fitted curve in the direction sought with a large enough effect; inconclusive means small, poorly fitted or top-dose-only effect, or another doubt; inactive means no such curve, though single readings can be large; an effect the other way counts as inactive or inconclusive.

COc1cc(C2=NOC(C(=O)NCc3cccs3)C2)cc(OC)c1OC (centres undefined)	DT40 TDP1 no CPT 1.6µM, MCF10A rerep 10µM, DT40 TDP1 CPT 2.3µM, BCR signal inh inconclusive, SW480 rereplic 6.5µM
Cc1ccc(C)c(Oc2ncnc(N)c2[N+](=O)[O-])c1	none
COC(=O)c1ccc(NC(=O)Cn2nc(C)cc2C)cc1	none
O=C(Nc1cccc(S(=O)(=O)c2cccc(NC(=O)c3ccco3)c2)c1)c1ccco1	DT40 TDP1 no CPT 13µM, DT40 TDP1 CPT inconclusive, BCR signal inh inconclusive
COc1ccc(CNCc2ccncc2)cc1OC	none
O=C(Nc1ccc(S(=O)(=O)N2CCCCC2)cc1)c1ccc(CN2CCOCC2)cc1	DT40 TDP1 no CPT 23µM, MCF10A rerep inconclusive, DT40 TDP1 CPT 18µM, BCR signal inh inconclusive
Cc1c(C(=O)Nc2ccc3nc(N4CCOCC4)sc3c2)oc2ccccc12	DT40 TDP1 no CPT inconclusive, MCF10A rerep inconclusive, DT40 TDP1 CPT 25.9µM, BCR signal inh inconclusive, SW480 rereplic inconclusive
CC(=O)N1c2ccc(S(=O)(=O)N3CCC(C(=O)N4CCN(c5ccc(Cl)cc5)CC4)CC3)cc2CC1C (centres undefined)	DT40 TDP1 no CPT 5.2µM, IL-1B inflam inh inconclusive, DT40 TDP1 CPT 16µM, BCR signal inh inconclusive
O=C1CC2(CCN(C(=O)c3ccc(F)cc3)CC2)Oc2ccccc21	none
O=c1[nH]c2ccccc2cc1-c1nnn(-c2ccccc2)n1	DT40 TDP1 no CPT inconclusive, MCF10A rerep inconclusive, DT40 TDP1 CPT 16.4µM (no result: BCR signal inh)
COc1cc(C(=O)OCC(=O)NCC2CCCCC2)ccc1OCC(C)C	DT40 TDP1 no CPT inconclusive, MCF10A rerep inconclusive, DT40 TDP1 CPT inconclusive
COc1ccc(CC(=O)Nc2ccc(N3CCCC3)c(C)c2)cc1	DT40 TDP1 no CPT inconclusive, DT40 TDP1 CPT inconclusive
CCOC(=O)c1sc(NC(=O)C(C)C)c(C#N)c1C	DT40 TDP1 no CPT inconclusive, DT40 TDP1 CPT inconclusive
Cc1ccc(NC(=S)Nc2cccc3cnccc23)cc1	DT40 TDP1 no CPT 16µM, DT40 TDP1 CPT inconclusive
CCOC(=O)c1cc(-c2ccccc2)n(CC(=O)Nc2cc(OC)cc(OC)c2)c1C	DT40 TDP1 no CPT 16µM, MCF10A rerep inconclusive, DT40 TDP1 CPT 21µM, BCR signal inh inconclusive
O=C(C[n+]1cccc(O)c1)NCc1ccc(Cl)cc1	none
O=C(Nc1ccc(Br)cc1)c1cc(-c2ccncc2)nc2ccccc12	DT40 TDP1 no CPT 16µM, MCF10A rerep inconclusive, DT40 TDP1 CPT inconclusive, BCR signal inh inconclusive, SW480 rereplic 16µM
Cc1cc(O)ccc1Nc1nc2ccccc2nc1Nc1ccc(O)cc1C	DT40 TDP1 no CPT 5.2µM, MCF10A rerep 18µM, DT40 TDP1 CPT 8.2µM, SW480 rereplic inconclusive
COCC1CCN(Cc2cn(Cc3ccccc3)nc2-c2cc3ccccc3o2)CC1	IL-1B inflam inh -61, DT40 TDP1 CPT inconclusive, SW480 rereplic inconclusive
Cc1ccc(CN2CCSc3ccc(C(=O)NC4CCCC4)cc32)cc1	DT40 TDP1 no CPT inconclusive, DT40 TDP1 CPT 16µM
CC[C@]12c3[nH]c4cc(CCC(=O)N(C)C)ccc4c3CCN1C(=O)[C@@H](CC(=O)NC/C=C(\C)CCC=C(C)C)C[C@@H]2C(=O)N1CCN(C(=O)C2CC2)CC1	DT40 TDP1 no CPT 6.51µM, DT40 TDP1 CPT 8.2µM, BCR signal inh inconclusive
CN1CCc2nc(NC(=O)c3cccc(S(=O)(=O)N4CCc5ccccc54)c3)sc2C1	MCF10A rerep inconclusive
CCc1ccc(OCC(=O)Nc2ccc(S(=O)(=O)Nc3ccccn3)cc2)cc1	BCR signal inh inconclusive
O=C1CSC2(C(=O)N3CCCc4cccc2c43)N1c1cccc(C(F)(F)F)c1 (centres undefined)	DT40 TDP1 no CPT inconclusive, DT40 TDP1 CPT 21µM
CSCCC(NS(=O)(=O)c1ccc(Cl)cc1)C(=O)OCc1c(Cl)cccc1Cl (centres undefined)	DT40 TDP1 no CPT 21µM, MCF10A rerep 16µM, DT40 TDP1 CPT inconclusive, SW480 rereplic inconclusive
CN(C)C(=O)CCc1ccc2c3c([nH]c2c1)[C@]1(C)[C@@H](C(=O)N2CCOCC2)C[C@H](CC(=O)NC(C)(C)C)C(=O)N1CC3	none
O=C(CCCN1C(=O)/C(=C/c2ccccc2Cl)SC1=S)NNC(=O)c1ccc(Cl)cc1	DT40 TDP1 no CPT inconclusive, DT40 TDP1 CPT inconclusive, BCR signal inh inconclusive
COc1ccc(Cc2c(-c3cccc(Br)c3)nc3cc(C)c(Br)c(C)n23)c(C)c1	none (no result: MCF10A rerep, BCR signal inh, SW480 rereplic)
O=C(/C=C/[C@H]1O[C@@H](n2cnc3c(NC(=O)c4ccccc4)ncnc32)[C@H](O)[C@@H]1O)NCc1cccs1	none (no result: MCF10A rerep, BCR signal inh, SW480 rereplic)
COc1ccc(-c2noc(CN(C)C(=O)CCCN3C(=O)[C@H]4CC=CC[C@H]4C3=O)n2)cc1	DT40 TDP1 no CPT inconclusive, DT40 TDP1 CPT inconclusive (no result: MCF10A rerep, BCR signal inh, SW480 rereplic)
COc1ccc(C(=O)C2CCCN(Cc3ccc4nonc4c3)C2)c(OC)c1 (centres undefined)	DT40 TDP1 no CPT inconclusive, IL-1B inflam inh -69, DT40 TDP1 CPT 12µM
Cc1c(C(=O)N2CCOCC2)sc2ncnc(N3CCc4ccccc4C3)c12	DT40 TDP1 no CPT 12µM, DT40 TDP1 CPT 12µM
CCCn1nc(C(=O)OCC(=O)Nc2cccc(OC)c2)c2ccccc2c1=O	none
CCn1c(SCC(=O)N2CCN(c3ccc(Cl)cc3)CC2)nc2ccccc2c1=O	DT40 TDP1 no CPT inconclusive, DT40 TDP1 CPT inconclusive
CC(=O)c1ccc(N2CCN(S(=O)(=O)c3ccc4c(c3)CC(C)N4C(=O)C3CCC3)CC2)cc1 (centres undefined)	DT40 TDP1 no CPT 5.8µM, DT40 TDP1 CPT 7.3µM (no result: IL-1B inflam inh, MCF10A rerep, BCR signal inh, SW480 rereplic)
CC(C)(C)OC(=O)N1CCN(C(=O)c2nc[nH]c2C(=O)N2CCN(c3ccccc3)CC2)CC1	none
CCOc1ccc(N(CC(=O)NC2CCCCC2)C(=O)Cn2nnc(-c3ccc(C)o3)n2)cc1	DT40 TDP1 no CPT inconclusive, DT40 TDP1 CPT inconclusive
COc1ccc(C(=O)c2ccc(OC)c(OC)c2OC)cc1	DT40 TDP1 no CPT 3.7µM, MCF10A rerep 3.7µM, DT40 TDP1 CPT 3.7µM, SW480 rereplic 5.8µM (no result: BCR signal inh)
O=C(CSc1nc2ccccc2c(=O)n1Cc1ccco1)N1CCN(c2ccccc2)CC1	DT40 TDP1 no CPT 26µM, DT40 TDP1 CPT inconclusive, BCR signal inh inconclusive
